# Measured values from PubChem BioAssay (NCATS).
# A number with no mark means an inactive call. Results filed as inconclusive are left out. The list shows a part of the results. The source made the active and inactive calls. Calls come from the whole dose curve; as a rule, active = well fitted curve in the direction sought with a large enough effect; inconclusive = small, poorly fitted or top-dose-only effect, or another doubt; inactive = no such curve, though single readings can be large; an effect the other way counts as inactive or inconclusive.
# Tests used:
# [1] = molecular target: Cytochrome P450 3A4 (Homo sapiens) (UniProt P08684); experiment: qHTS Assay for Inhibitors and Substrates of Cytochrome P450 3A4 (AID 884); note: series mostly up to about 57 µM; % is set by controls: 0 for no effect and ±100 for the full control effect; nearly all actives have a fitted effect of over 50% in size
# Chain of Cytochrome P450 3A4 (Homo sapiens) (P08684 whole entry, looked up): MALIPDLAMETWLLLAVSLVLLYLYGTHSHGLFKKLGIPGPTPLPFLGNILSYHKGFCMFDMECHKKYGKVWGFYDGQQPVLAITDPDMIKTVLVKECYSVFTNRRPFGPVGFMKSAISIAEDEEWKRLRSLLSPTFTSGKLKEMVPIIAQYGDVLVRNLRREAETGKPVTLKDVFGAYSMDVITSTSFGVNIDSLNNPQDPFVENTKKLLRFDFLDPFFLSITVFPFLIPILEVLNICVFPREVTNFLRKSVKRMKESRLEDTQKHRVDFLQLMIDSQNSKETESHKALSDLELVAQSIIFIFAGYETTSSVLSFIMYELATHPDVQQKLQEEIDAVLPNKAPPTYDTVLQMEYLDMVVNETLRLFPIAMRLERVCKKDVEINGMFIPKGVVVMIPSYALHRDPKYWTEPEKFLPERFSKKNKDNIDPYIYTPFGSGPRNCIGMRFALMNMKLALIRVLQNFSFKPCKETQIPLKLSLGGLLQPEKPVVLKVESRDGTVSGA
# Outline: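 Luminescent readout of luciferin produced by CYP3A4 (20 nM) dealkylation of Luciferin-PPXE, 25 uM (its KM). NADPH-driven reaction ran 60 min at RT after 10 min compound preincubation; data scaled to 57 uM ketoconazole as 100% inhibition.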
# [2] = molecular target: DNA dC->dU-editing enzyme APOBEC-3G (Homo sapiens) (UniProt Q9HC16); experiment: qHTS for inhibitors of Vif-A3G interactions: Validation (AID 588379); note: 0% is about no effect
# Outline: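 Yellow fluorescence (Ex 488, Em 500-530) of Vif-coexpressing HeLa A3G-eYFP cells, scanned by Acumen cytometer, reports blocked A3G degradation. Cells plated at 700/well overnight at 37 deg C before compound addition, then a further overnight compound incubation at 37 deg C.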
# [3] = molecular target: Rap guanine nucleotide exchange factor 3 (Homo sapiens) (UniProt O95398); experiment: Confirmatory qHTS for antagonist of cAMP-regulated guanine nucleotide exchange factor 3 (EPAC1) (AID 1645880); note: nearly all actives have a fitted effect of over 55% in size; note: potency is the fitted concentration of half-maximal effect
# Chain of Rap guanine nucleotide exchange factor 3 (Homo sapiens) (O95398 whole entry, looked up): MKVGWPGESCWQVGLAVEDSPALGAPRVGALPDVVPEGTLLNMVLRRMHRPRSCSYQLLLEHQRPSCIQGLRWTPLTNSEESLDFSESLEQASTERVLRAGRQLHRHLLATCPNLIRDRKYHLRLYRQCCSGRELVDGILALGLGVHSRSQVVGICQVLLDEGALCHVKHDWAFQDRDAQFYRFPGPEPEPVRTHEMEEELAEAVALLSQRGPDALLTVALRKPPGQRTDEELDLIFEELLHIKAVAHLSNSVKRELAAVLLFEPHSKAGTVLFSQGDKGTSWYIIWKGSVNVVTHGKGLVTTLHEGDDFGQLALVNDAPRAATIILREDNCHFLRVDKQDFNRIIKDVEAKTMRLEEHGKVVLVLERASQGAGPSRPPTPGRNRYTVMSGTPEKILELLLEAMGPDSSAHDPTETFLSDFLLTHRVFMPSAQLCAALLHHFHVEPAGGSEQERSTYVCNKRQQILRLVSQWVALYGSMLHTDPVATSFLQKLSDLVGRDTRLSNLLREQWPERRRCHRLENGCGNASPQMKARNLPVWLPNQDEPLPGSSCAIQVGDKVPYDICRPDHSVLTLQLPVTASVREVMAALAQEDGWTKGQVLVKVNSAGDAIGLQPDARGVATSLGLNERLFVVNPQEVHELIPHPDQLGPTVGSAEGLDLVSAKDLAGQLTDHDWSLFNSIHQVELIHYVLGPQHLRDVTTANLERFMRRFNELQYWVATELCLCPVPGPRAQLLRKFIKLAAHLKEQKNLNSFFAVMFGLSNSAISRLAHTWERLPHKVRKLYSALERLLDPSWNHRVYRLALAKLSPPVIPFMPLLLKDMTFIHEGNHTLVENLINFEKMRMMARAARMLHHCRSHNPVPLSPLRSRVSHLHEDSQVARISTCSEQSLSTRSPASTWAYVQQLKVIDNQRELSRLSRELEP
# Outline: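 Released BODIPY-GDP fluoresces less than Rap1-bound BODIPY-GDP; the signal is followed at 480/540 nm at 5-min intervals over 30 min, after 5 min at room temperature. Reactions contain 100 nM EPAC1, 250 nM RAP1B-BODIPY-GDP and 50 uM GDP; results are normalized to ATA and DMSO.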
# [4] = molecular target: Rap guanine nucleotide exchange factor 3 (Homo sapiens) (UniProt O95398); experiment: Confirmatory qHTS for agonist of cAMP-regulated guanine nucleotide exchange factor 3 (EPAC1) (AID 1645881);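 note: EPAC1 catalysed release of BODIPY-GDP from Rap1B seen as fluorescence loss; 100% = effect of cAMP agonist control; nearly all actives have a fitted effect of over 75% in size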
# [5] = molecular target: Rap guanine nucleotide exchange factor 4 (Homo sapiens) (UniProt Q8WZA2); experiment: Confirmatory qHTS for agonist of cAMP-regulated guanine nucleotide exchange factor 4 (EPAC2) (AID 1645884);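 note: nucleotide exchange releases bodipy-GDP from Rap1 and this lowers its fluorescence; % is set by controls: 0 for no effect and ±100 for the full control effect; nearly all actives have a fitted effect of over 65% in size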
# Chain of Rap guanine nucleotide exchange factor 4 (Homo sapiens) (Q8WZA2 whole entry, looked up): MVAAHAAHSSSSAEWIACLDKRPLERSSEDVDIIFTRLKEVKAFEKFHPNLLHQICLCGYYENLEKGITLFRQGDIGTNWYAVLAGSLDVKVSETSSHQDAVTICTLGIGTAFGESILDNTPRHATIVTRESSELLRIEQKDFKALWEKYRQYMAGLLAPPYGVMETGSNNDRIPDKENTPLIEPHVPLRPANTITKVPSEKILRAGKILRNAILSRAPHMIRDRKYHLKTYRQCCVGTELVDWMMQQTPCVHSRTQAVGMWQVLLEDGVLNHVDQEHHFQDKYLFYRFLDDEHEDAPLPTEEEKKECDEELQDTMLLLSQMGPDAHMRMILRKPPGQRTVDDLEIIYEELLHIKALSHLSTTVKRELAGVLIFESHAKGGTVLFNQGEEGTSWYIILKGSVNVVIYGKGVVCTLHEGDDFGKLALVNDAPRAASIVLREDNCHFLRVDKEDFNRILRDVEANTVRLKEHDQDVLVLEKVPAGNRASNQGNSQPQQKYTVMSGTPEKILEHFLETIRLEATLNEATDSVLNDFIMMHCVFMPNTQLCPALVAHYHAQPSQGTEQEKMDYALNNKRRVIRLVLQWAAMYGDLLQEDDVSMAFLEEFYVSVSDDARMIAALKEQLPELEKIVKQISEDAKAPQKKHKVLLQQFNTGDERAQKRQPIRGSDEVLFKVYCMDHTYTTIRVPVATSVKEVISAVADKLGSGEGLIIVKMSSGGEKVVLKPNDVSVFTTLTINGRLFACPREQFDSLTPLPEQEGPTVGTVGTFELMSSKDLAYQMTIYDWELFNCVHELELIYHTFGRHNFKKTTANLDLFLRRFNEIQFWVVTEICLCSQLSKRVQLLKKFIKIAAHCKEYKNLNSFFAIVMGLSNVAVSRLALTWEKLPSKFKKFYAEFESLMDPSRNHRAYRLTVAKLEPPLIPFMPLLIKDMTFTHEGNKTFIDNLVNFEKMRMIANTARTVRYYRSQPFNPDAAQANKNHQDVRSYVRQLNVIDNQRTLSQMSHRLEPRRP
# [6] = molecular target: Rap guanine nucleotide exchange factor 4 (Homo sapiens) (UniProt Q8WZA2); experiment: Confirmatory qHTS for antagonist of cAMP-regulated guanine nucleotide exchange factor 4 (EPAC2) (AID 1645885); note: % is set by controls: 0 for no effect and ±100 for the full control effect; nearly all actives have a fitted effect of over 25% in size
# [7] = molecular target: Rap guanine nucleotide exchange factor 3 (Homo sapiens) (UniProt O95398); experiment: Counterscreen qHTS for antagonist of cAMP-regulated guanine nucleotide exchange factor 3 (EPAC1) (AID 1645888); note: % of control where 0% means no effect
# Outline: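 Rap1B-BODIPY-GDP 250 nM + GDP 50 uM; cpds 7-pt, final 9.74 nM–152 uM (activator mode) or from 7.32 nM upwards (inhibitor mode); RT; FI 480/540 nm at 5 and 30 min, then ± cAMP, reread.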
# [8] = molecular target: Vitamin D3 receptor (Homo sapiens) (UniProt P11473); experiment: qHTS for Inhibitors of the vitamin D receptor (VDR): Hit Validation using a Beta-Lactamase Assay (AID 602202); note: % is set by controls: 0 for no effect and ±100 for the full control effect
# Outline: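 Beta-lactamase reporter read-out (447 nm emission of cleaved FRET substrate, 2 h) after 18 h compound exposure of HEK293 cells carrying a VDR-GAL4 fusion and UAS reporter, stimulated with LG190178.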
# [9] = qHTS for Inhibitors of the vitamin D receptor (VDR): Hit Validation using a Cytotoxicity Assay (AID 602204);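 note: plate controls were DMSO for no effect and high-concentration cycloheximide for full effect; nearly all actives have a fitted effect of over 75% in size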
# Outline: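 Luminescence proportional to cellular ATP reports viability. Cells (20,000 per well) rested 4 h, were treated with compounds for 18 h, then incubated 30 min with detection reagent. Controls: cycloheximide (high) and DMSO.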
# [10] = molecular target: Phosphoglycerate kinase, glycosomal (Trypanosoma brucei brucei) (UniProt P07378); experiment: qHTS for inhibitors of Phosphogylcerate Kinase: Hit Validation Screen (AID 686980); conditions: TbPGK coupled GAPDH assay, Kinase-Glo luminescence; note: potency is the fitted concentration of half-maximal effect; nearly all actives have a fitted effect of over 65% in size
# Outline: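 Recombinant glycosomal PGK reaction used 1,3-bisphosphoglycerate generated in-well by GAPDH (100nM final) in 100mM TEA pH 7.6, 5mM MgCl2, 0.01% Tween-20. After 60 minutes at room temperature, ATP was read by Kinase-Glo Plus luminescence end-point.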
# [11] = molecular target: DNA polymerase iota (Homo sapiens) (UniProt Q9UNA4); experiment: qHTS for Inhibitors of Polymerase Iota: Confirmatory Assay for Cherry-picked Compounds (AID 720496); conditions: Pol iota primer extension, TAMRA/BHQ fluorescence; note: potency is the fitted concentration of half-maximal effect
# Outline: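 Extension of a quenched TAMRA-reporter/BHQ-2-template DNA substrate (50 nM) by 10 nM Pol iota after 15 min compound preincubation. Strand-displacement fluorescence (525/598 nm) was read kinetically at 0 and 10 min. Buffer-only wells served as negative control.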
# [12] = molecular target: Bifunctional 3'-5' exonuclease/ATP-dependent helicase WRN (Homo sapiens) (UniProt Q14191); experiment: qHTS for Inhibitors of WRN Helicase: Confirmatory Assay for Cherry-picked Compounds. (AID 720497); conditions: WRN helicase DNA unwinding, fluorescence kinetic; note: potency is the fitted concentration of half-maximal effect; nearly all actives have a fitted effect of over 65% in size
# Outline: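 Kinetic fluorescence unwinding readout (525/598 nm) of a forked duplex oligonucleotide substrate, 100 nM, with 2 mM ATP and 20 nM WRN. Compounds were added 15 min before substrate at room temperature. Activity was scaled between uninhibited enzyme and buffer-only controls.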
# [13] = molecular target: Flap endonuclease 1 (Homo sapiens) (UniProt P39748); experiment: qHTS Assay for the Inhibitors of FEN1: Confirmatory Assay for Cherry-picked Compounds (AID 720498); conditions: FEN1 flap cleavage, TAMRA/BHQ2 fluorogenic DNA substrate; note: potency is the fitted concentration of half-maximal effect; nearly all actives have a fitted effect of over 60% in size
# Chain of Flap endonuclease 1 (Homo sapiens) (P39748 whole entry, looked up): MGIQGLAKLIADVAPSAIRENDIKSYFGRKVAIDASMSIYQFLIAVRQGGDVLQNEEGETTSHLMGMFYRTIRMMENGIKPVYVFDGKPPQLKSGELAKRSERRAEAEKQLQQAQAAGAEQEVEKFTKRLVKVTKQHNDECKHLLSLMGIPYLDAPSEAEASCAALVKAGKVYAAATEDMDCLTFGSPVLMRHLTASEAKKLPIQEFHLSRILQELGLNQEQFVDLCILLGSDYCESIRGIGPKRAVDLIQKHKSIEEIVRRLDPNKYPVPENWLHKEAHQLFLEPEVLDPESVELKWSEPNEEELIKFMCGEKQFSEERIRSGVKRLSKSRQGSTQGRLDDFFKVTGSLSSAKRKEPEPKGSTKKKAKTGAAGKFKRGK
# Outline: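 Human FEN1 (10 nM reagent) was preincubated with compounds for 15 min at room temperature, then 50 nM final double-flap DNA substrate (5'-TAMRA flap, BHQ-2 quencher strand) was added. Fluorescence (ex 525/em 598 nm) was read at 0 and 15 min.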
# [14] = qHTS for Inhibitors of WRN Helicase: Thiazole Orange DNA Binding Counterscreen (AID 720499); conditions: thiazole orange DNA binding displacement, fluorescence;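 note: drop in dye fluorescence marks compound binding to DNA; potency is the fitted concentration of half-maximal effect; nearly all actives have a fitted effect of over 60% in size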
# Outline: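 Dye-displacement counterscreen: 50 nM DNA + 100 nM ThO, cpd added by pintool, 15 min RT, fluorescence ex 480/em 530 nm.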
# [15] = molecular target: DNA polymerase kappa (Homo sapiens) (UniProt Q9UBT6); experiment: qHTS for Inhibitors of Polymerase Kappa: Confirmatory Assay for Cherry-picked Compounds (AID 720501); conditions: purified Pol-kappa, fluorescent strand-displacement substrate; note: potency is the fitted concentration of half-maximal effect
# Chain of DNA polymerase kappa (Homo sapiens) (Q9UBT6 whole entry, looked up): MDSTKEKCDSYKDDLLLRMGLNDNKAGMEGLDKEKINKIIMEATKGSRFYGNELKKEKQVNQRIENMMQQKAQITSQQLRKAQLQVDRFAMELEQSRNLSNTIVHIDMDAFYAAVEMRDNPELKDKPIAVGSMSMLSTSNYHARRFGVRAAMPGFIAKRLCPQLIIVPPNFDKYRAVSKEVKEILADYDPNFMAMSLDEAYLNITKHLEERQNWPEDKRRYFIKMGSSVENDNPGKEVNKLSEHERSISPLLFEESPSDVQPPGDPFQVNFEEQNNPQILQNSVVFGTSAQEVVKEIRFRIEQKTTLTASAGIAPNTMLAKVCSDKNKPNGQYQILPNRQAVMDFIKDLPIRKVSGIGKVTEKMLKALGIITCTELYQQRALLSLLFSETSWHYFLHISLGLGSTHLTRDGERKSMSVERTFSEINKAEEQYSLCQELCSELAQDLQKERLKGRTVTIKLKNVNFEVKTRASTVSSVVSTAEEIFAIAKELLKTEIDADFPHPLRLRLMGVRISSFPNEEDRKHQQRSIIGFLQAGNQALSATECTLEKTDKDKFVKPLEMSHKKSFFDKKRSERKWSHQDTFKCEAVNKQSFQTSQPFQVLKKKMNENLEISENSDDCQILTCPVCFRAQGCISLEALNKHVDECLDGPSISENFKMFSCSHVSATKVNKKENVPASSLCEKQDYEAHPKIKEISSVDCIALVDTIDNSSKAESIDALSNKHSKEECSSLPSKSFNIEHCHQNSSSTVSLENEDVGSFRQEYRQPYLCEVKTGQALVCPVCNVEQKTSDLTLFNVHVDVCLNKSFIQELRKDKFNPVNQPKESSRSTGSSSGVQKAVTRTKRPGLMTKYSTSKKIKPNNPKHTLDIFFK
# Outline: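 Strand-displacement fluorescence read-out: TAMRA reporter released from a BHQ-2-quenched template, measured at 525/598 nm over a 10 min kinetic window. Substrate was 50 nM final; enzyme was 10 nM Pol-kappa, preincubated 15 min at room temperature with compound.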
# [16] = molecular target: DNA polymerase eta (Homo sapiens) (UniProt Q9Y253); experiment: qHTS for Inhibitors of Polymerase Eta: Confirmatory Assay for Cherry-picked Compounds (AID 720502); conditions: Pol eta primer extension, TAMRA/BHQ fluorescence, 10 min; note: potency is the fitted concentration of half-maximal effect
# Outline: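 Strand-displacement fluorescence (525 nm excitation, 598 nm emission) was read kinetically at 0 and 10 min after adding 50 nM final TAMRA-reporter/BHQ-2-template substrate. Beforehand, 10 nM Pol eta had been exposed to compound for 15 min at room temperature.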
# [17] = molecular target: RecQ-like DNA helicase BLM (Homo sapiens) (UniProt P54132); experiment: qHTS for Inhibitors of WRN Helicase: BLM Helicase Counterscreen for WRN Inhibitors (AID 720503); conditions: Recombinant BLM helicase DNA unwinding, red fluorescence; note: potency is the fitted concentration of half-maximal effect; nearly all actives have a fitted effect of over 60% in size
# Chain of RecQ-like DNA helicase BLM (Homo sapiens) (P54132 whole entry, looked up): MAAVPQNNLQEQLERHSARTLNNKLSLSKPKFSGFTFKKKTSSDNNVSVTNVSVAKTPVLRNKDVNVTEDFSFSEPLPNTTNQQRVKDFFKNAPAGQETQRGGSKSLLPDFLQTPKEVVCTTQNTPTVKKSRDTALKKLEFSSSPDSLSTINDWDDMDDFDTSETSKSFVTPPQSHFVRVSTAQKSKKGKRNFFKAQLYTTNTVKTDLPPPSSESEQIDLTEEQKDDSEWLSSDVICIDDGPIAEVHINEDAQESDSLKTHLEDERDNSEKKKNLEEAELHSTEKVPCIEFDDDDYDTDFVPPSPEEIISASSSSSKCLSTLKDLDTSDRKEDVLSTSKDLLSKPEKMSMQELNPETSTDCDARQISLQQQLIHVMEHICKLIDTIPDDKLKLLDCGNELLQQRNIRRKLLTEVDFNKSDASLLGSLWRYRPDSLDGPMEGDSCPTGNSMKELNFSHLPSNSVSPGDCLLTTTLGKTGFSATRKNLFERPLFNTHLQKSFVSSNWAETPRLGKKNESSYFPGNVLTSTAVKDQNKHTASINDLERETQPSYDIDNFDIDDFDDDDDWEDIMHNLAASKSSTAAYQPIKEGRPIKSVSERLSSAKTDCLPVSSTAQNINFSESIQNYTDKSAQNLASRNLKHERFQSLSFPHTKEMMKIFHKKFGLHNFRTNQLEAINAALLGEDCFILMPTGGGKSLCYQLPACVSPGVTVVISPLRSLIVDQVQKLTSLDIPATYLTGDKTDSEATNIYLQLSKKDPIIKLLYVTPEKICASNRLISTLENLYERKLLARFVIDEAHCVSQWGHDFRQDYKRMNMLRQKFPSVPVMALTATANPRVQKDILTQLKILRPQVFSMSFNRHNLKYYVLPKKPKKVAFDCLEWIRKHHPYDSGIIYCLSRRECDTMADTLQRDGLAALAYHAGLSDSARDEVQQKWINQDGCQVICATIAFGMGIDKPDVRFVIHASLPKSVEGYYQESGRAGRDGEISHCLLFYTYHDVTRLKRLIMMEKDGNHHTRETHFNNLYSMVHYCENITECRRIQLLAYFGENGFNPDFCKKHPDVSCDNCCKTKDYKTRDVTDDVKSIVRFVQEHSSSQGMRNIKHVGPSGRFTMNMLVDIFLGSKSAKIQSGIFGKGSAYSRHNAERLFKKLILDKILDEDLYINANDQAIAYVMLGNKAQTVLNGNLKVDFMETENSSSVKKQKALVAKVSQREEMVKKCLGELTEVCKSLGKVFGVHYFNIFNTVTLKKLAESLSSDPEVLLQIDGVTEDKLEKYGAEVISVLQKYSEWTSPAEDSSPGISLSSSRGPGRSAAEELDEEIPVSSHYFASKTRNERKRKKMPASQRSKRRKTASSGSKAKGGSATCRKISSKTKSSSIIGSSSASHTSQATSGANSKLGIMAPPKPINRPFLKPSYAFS
# Outline: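 Reactions were started with 100 nM DNA substrate and 2 mM ATP (final) after compound and 1 nM BLM stood 15 min at room temperature in Tris-HCl pH 8.0 buffer with NaCl, MgCl2, DTT and Tween-20. Two red-fluorescence reads 15 min apart were normalized against DMSO and no-enzyme wells.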
SMILES,Potency [1],outcome [2],Potency [3],Potency [4],Potency [5],Potency [6],outcome [7],outcome [8],outcome [9],Potency [10],Potency [11],Potency [12],Potency [13],Potency [14],Potency [15],Potency [16],Potency [17],activation [5],"activity change, negative = inhibition [6]","activity change, negative = inhibition [7]"
CN1CC[C@@]2(C)c3cc(O)ccc3N(C)[C@@H]12,inactive,inactive,inactive,inactive,inactive,inactive,inactive,,,,,,,,,,,,,
COc1ccc(N2C(=O)/C(=C/c3ccco3)C(=O)NC2=S)cc1,,,6310 nM (active),inactive,,,,inactive,inactive,517 nM (active),1060 nM (active),1520 nM (active),21300 nM (active),3410 nM (active),670 nM (active),2390 nM (active),215 nM (active),"10.2% [at 17.1 µM, percent relative to cAMP agonist control]",33.5% [at 12.7 µM],-2.79% [at 30.8 µM]
